Results published in PubChem BioAssay (NCI).
Compounds without any hit were thinned out: in the full panel of roughly 83,000, 20% have a hit.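 Treatment: one concentration, 48 hours, 96-well format. Scoring: percent growth, with anything below 10 considered active.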 Values without a mark were called inactive. Active and inactive are the calls of the source.

Assays:
Test in all cases: NCI-60 one-dose screen, 48 h (100 = growth as untreated, 0 = no growth, -100 = all killed)
Settings in all cases: 10 µM unless noted
HCT-15 colon = tested on: HCT-15 colon
HT29 colon = tested on: HT29 colon
SNB-75 CNS = tested on: SNB-75 CNS
SNB-19 CNS = tested on: SNB-19 CNS
U251 CNS = tested on: U251 CNS
PC-3 prostate = tested on: PC-3 prostate
SK-MEL-5 melanoma = tested on: SK-MEL-5 melanoma
UACC-62 melanoma = tested on: UACC-62 melanoma
LOX IMVI melanoma = tested on: LOX IMVI melanoma
SK-MEL-28 melanoma = tested on: SK-MEL-28 melanoma

| Structure (SMILES) | growth (HCT-15 colon) | growth (HT29 colon) | growth (SNB-75 CNS) | growth (SNB-19 CNS) | growth (U251 CNS) | growth (PC-3 prostate) | growth (SK-MEL-5 melanoma) | growth (UACC-62 melanoma) | growth (LOX IMVI melanoma) | growth (SK-MEL-28 melanoma) |
| --- | --- | --- | --- | --- | --- | --- | --- | --- | --- | --- |
| O=S(=O)(OCCO)c1ccccc1 | 103% | 98.9% | 75% | 102% | 106% | 99.3% | 94.4% | 94.2% | 103% | 110% |
| N#C/C(=C\c1ccc[nH]1)c1cc2ccccc2[nH]1 | 50.2% | 80.2% | 62.2% | 78.5% | 69.7% | 58% | 57.2% | 67.8% | 75.2% | – |
| COc1cc(OCc2cccc(-c3ccc(C(O)c4nccs4)cc3)c2C)cc(OC)c1C=O (stereo not given) | 32.3% | 48.7% | 69.6% | 70.4% | 60.6% | 52.2% | -78.1% (active) | -4.45% (active) | 48.8% | – |
| COc1ccc(C2SC(C)C(=O)N2CCc2cccs2)cc1OC (stereo not given) | 87.8% | 91.6% | 69.1% | 86.9% | 83.2% | 65.7% | 49.4% | 73.5% | 81.9% | 108% |
| O=C(Nc1nc2ccccc2[nH]1)C(=O)Nc1nc2ccccc2[nH]1 | 86.2% | 107% | 93.4% | 101% | 96.5% | 85.7% | 99.2% | 97.5% | 93.5% | – |
| CCC(C)[C@H]1O[C@]2(CC[C@@H]1C)C[C@@H]1C[C@@H](C/C=C(\C)[C@@H](OC3C[C@H](OC)C(O[C@H]4C[C@H](OC)[C@@H](O)[C@H](C)O4)[C@H](C)O3)[C@@H](C)/C=C/C=C3\CO[C@@H]4[C@H](O)C(C)=C[C@@H](C(=O)O1)[C@]34O)O2 (stereo not given in full) | 8.26% (active) | 4.41% (active) | -0.276% (active) | 33.1% | 31.5% | 1.52% (active) | -85.4% (active) | 18.4% | -83.1% (active) | – |
| Cc1cccc2c(=O)c3c(sc12)c(NCCNCCO)nc1ccccc13 | 0.304% (active) | -55.4% (active) | 32.8% | 49.6% | 13.4% | 38.7% | 39.5% | 26% | -89.8% (active) | – |
| Cc1cccc2c(=O)c3c(sc12)c(NCCCN)nc1ccccc13 | -69.2% (active) | -52.8% (active) | 19.7% | 51.3% | 1.33% (active) | 34.8% | 47.3% | 14.2% | -93.7% (active) | 8.94% (active) |
| CN1CCc2cccc3c2C1Cc1ccc(O)c(O)c1-3 (stereo not given) | 70.7% | 76.2% | 83.6% | 111% | 99.9% | 65.6% | 97.5% | 105% | 67.8% | – |
| Clc1ccc(Nc2nc(Nc3ccccc3)nc(Nc3ccc(-c4cc(-c5ccc(Cl)cc5)on4)cc3)n2)cc1 | 43.1% | -2.96% (active) | 16.6% | 76.7% | 48.5% | 46.1% | 86% | 53.3% | 32.5% | 77.7% |
| CCN(CC)c1ccc(/C=C(\C#N)c2cc3ccccc3[nH]2)cc1 | 29.7% | 13.7% | 55.2% | 72.9% | 41.7% | 77% | 52.1% | 64% | 29.7% | 67.1% |
| CCOC(=O)c1c(Cl)c2c(n1Cc1ccc(OC)cc1)-c1oncc1CCC2 | 83.7% | 78.8% | 75% | 89.1% | 89.3% | 58.6% | 72.1% | 73.6% | 77.8% | 101% |
| COc1ncnc2c1ncn2C/C(Br)=C(\Br)CCl | 31.6% | -56.8% (active) | 46.6% | 89.9% | -71.8% (active) | 46.4% | 53.7% | 57.3% | -87.2% (active) | – |
| O=c1c2c(=NCCN3CCCC3)cc3c(=O)n(CCCN4CCOCC4)c(=O)c4c(-c5ccc(CN6CCCC6)cc5)cc(c(O)n1CCCN1CCOCC1)c2c4-3 | -30% (active) | -23.4% (active) | -83.5% (active) | -9.24% (active) | -19.4% (active) | -47.2% (active) | -44.6% (active) | -73.2% (active) | -78.2% (active) | -67.8% (active) |
| CS(=O)(=O)Nc1cccc(C(=O)NCc2ccc(N3CCOCC3)cc2)c1 | 104% | 95% | 68.2% | 108% | 107% | 104% | 98.9% | 113% | 99.8% | 107% |
| Cc1cc(=O)oc2c1ccc1oc(C(=O)c3ccccc3)c(C)c12 | 64% | 51.8% | 103% | 103% | 83.9% | 86.4% | 84.3% | 80.8% | 80.5% | 105% |
| Cc1nn2c(-c3nc4ccc(Cl)cc4[nH]3)c(-c3ccc(F)cc3)nc2s1 | 76.4% | 94.4% | 86.3% | 112% | 97.6% | 78.6% | 90.9% | 91.6% | 91.1% | – |
| CCC12CCC3c4ccc(O)cc4CCC3C1CC(O)C2O (stereo not given) | 57.4% | 96.9% | 65.8% | 90.1% | 56.5% | 85.5% | 63.4% | 67.6% | 81% | – |
| COc1ccc(Sc2ccc3[nH]c(=O)nc(N)c3c2)cc1 | 103% | 106% | 91.3% | 94.1% | 94.3% | 96.9% | 103% | 105% | 99.7% | – |
| NC(=O)c1cccc(-n2ccc3cc(NC(=O)Nc4ccc(Cl)c(Cl)c4)ccc32)n1 | 59.7% | 60.9% | 68.5% | 86.3% | 66.7% | 73.3% | 74.1% | 83.2% | 81.9% | 88.1% |
| Clc1ccc(C2=NN(c3ccccc3)[C@H](c3cn(-c4ccccc4)nc3-c3ccccc3)C2)cc1 | 103% | 94.6% | 97% | 103% | 93.1% | 93.9% | 114% | 107% | 96.4% | 110% |
| COc1c(O)c2c3c(c1OC)-c1ccccc1CC3N(S(=O)(=O)c1ccc(C)cc1)CC2 (stereo not given) | 37.3% | 121% | 22.8% | 61.6% | 22.5% | 48.5% | 21.8% | 58% | 51.7% | – |
| c1ccc(-c2n(Cc3ccc4ccccc4c3)c3ccccc3[n+]2Cc2ccc3ccccc3c2)cc1 | -31.9% (active) | -68.1% (active) | -43.9% (active) | -16.4% (active) | -73.3% (active) | -30.5% (active) | -98.1% (active) | -82.9% (active) | -97.3% (active) | -43.7% (active) |
| Cc1ccc(NS(=O)(=O)c2ccc(-c3cnc(C4CC4)o3)cc2)cc1 | 17.5% | 12% | 18.8% | 37.6% | 39.9% | 49.7% | 15% | 27.3% | 39.2% | 53.9% |
| COc1cc2oc(-c3ccc(O)cc3)cc(=O)c2c(O)c1I | 100% | 107% | 99% | 95.9% | 97% | 97.5% | 101% | 102% | 107% | – |
| CCOC(=O)c1c(Cl)c2c(n1Cc1cc(OC)cc(OC)c1)-c1oncc1CCC2 | 21.5% | 3.92% (active) | 1.91% (active) | 55.8% | 33.2% | 23.4% | 17.7% | 28.5% | 43.7% | 40.7% |
| CCCCc1ccc(NC(=O)C(F)(F)F)cc1 | 105% | 99.8% | 102% | 106% | 97.4% | 101% | 106% | 99.9% | 95.5% | – |
| COc1cccc(OC(=O)c2ccccc2)c1OC(=O)c1ccccc1 | 70.9% | 85.3% | 55.3% | 73.5% | 49.2% | 77% | 56.9% | 66% | 63% | – |
| Cc1ccc(C2SCC(=O)N2NC(=O)c2[nH]c3ccc(F)cc3c2-c2ccccc2)cc1 (stereo not given) | 89.8% | 74.4% | 71.4% | 88.5% | 81% | 59.9% | 89.6% | 78.1% | 91.2% | – |
